HT1080 IDH1KD tx: HT-1080 IDH1 knockdown cell toxicity (counter line); Potency, µM (top dose mostly 46.1 µM), for inactives: top-dose activity, negative = toxicity, hits mostly cytotoxic; AID 686971; HT-1080 IDH1 knockdown viability, ATP luminescence, 48 h; 2% of 360,000 active;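 note: 0% = DMSO wells and -100% = cell-free medium wells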
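Using the IDH1-knockdown HT-1080 line run in the same batch and compound series as the NT line, viability after 48 h at 37 °C was determined by CellTiter-Glo luminescence and expressed as % activity.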
HT1080-NT tox: kills 2HG-producing HT-1080-NT fibrosarcoma cells; HT-1080-NT fibrosarcoma viability, CellTiter-Glo ATP luminescence, 48 h; Potency, µM (doses to about 46.1 µM), for the others: at the top dose activity, negative = less viability, actives largely listed as cytotoxic; 1.6% of 360,000 active; AID 686970;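 note: NT is the 2HG producing partner of a matched IDH1 knockdown line; 0% = DMSO-treated cells and -100% = media-only wells without cells; nearly all actives have a fitted effect of over 55% in size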
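HT-1080-NT; 750 cells/well; 5% FBS RPMI; 48 h compound, 37 degrees C; CellTiter-Glo luminescence; curve fitting and curve-class assignment.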
KB-3-1 cytotox: KB-3-1 parental cell cytotoxicity. KB-3-1 viability, CellTiter-Glo ATP luminescence, 72 h. Potency, µM (doses to about 46.1 µM), usual class: cytotoxic. 1.4% of 400,000 active. AID 1347075; note: % is set by controls: 0 for no effect and ±100 for the full control effect; nearly all actives have a fitted effect of over 60% in size
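Parental KB-3-1 adenocarcinoma cells in phenol-red-free DMEM with 10% FBS were pin-treated with compounds at several concentrations, incubated 72 h at 37 °C, and viability read by CellTiter-Glo luminescence; concentration-effect curves were fitted after normalization.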
SW480 rerep: induces DNA re-replication in SW480 colon adenocarcinoma cells; SW480 DNA re-replication, Hoechst DNA content imaging, 48 h; Potency, µM (top dose mostly 46.1 µM), inactives show top-dose re-replication activation, actives largely listed as activators; 1.8% of 340,000 active; AID 624297; note: % of control where 0% means no effect; nearly all actives have a fitted effect of over 55% in size
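First, 250 cells per well were seeded. Next, compound or vehicle (23 nL) was pinned in, plates sat 48 hr at 37 C. Finally Hoechst was added for 40 min before fluorescence scanning.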
KB-V1 cytotox: kills drug-selected multidrug resistant KB-V1 cells; Potency, µM (highest dose often 46.1 µM), actives largely listed as cytotoxic; KB-V1 MDR cells viability, CellTiter-Glo, 72 h; 3.4% of 400,000 active; AID 1347076; note: % is set by controls: 0 for no effect and ±100 for the full control effect; nearly all actives have a fitted effect of over 60% in size
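Luminescent ATP read-out (CellTiter-Glo, 10 min) measures survival of drug-selected KB-V1 MDR cells after 72 h, 37 degrees C compound exposure. Medium: phenol-red-free DMEM, 10% FBS. Values from fitted concentration-response curves.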
MCF10A rerep: DNA re-replication induction in MCF 10a cells. MCF 10A DNA re-replication, Hoechst nuclear intensity, 48 h. Potency, µM (top dose mostly 46.1 µM), inactives show at the top dose activity, positive = re-replication, actives largely listed as activators. 2.9% of 350,000 active; note: % of control where 0% means no effect; nearly all actives have a fitted effect of over 50% in size
An asterisk follows results filed as active; i = inactive; ? = inconclusive; / = no result given; [ ] = dose if it differs, or a comment. In the library only some 8% were active in any assay of this set; here they are far more common. Calls come from the whole dose curve; as a rule, active = well fitted curve in the direction sought with a large enough effect; inconclusive = small, poorly fitted or top-dose-only effect, or another doubt; inactive = no such curve, though single readings can be large; an effect the other way counts as inactive or inconclusive. Potency is the fitted concentration of half-maximal effect.

SMILES | HT1080 IDH1KD tx | HT1080-NT tox | KB-3-1 cytotox | SW480 rerep | KB-V1 cytotox | MCF10A rerep
CCOC(=O)C(=NC(C)(C)C)NNc1cc(Cl)ccc1Cl | 1% | 1% | i | -1% | i | ?
CC(C)C(NS(=O)(=O)c1ccc2c(c1)oc(=O)n2C)C(=O)N1CCN(c2cccc(Cl)c2)CC1 (stereo not drawn) | / | / | i | / | i | /
COc1cc(-c2ncc3ccccn23)cc(OC)c1OC | 1% | 3% | i | -10% | 15µM* | ?
CCC(=NCCc1c(C)[nH]c2ccc(C)cc12)C1=C(O)CC(c2ccccc2)CC1=O (stereo not drawn) | 1.3µM* | ? | 0.73µM* | 2.6µM* | i | ?
O=C(Nc1ccc(-c2nc3ccccc3s2)cc1)c1cc(-n2cnnc2)ccc1Cl | 11µM* | 10µM* | ? | 1% | i | 2%
CC1Oc2ccccc2N(CC(=O)N2CCc3ccccc32)C1=O (stereo not drawn) | -3% | -3% | i | -6% | 15µM* | 8%
CCCCC(=O)N(C)c1c(CC)nc2c(OCC3CCCCC3)cccn12 | ? | ? | ? | / | 26µM* | /
CC(=O)C1=C(C)NC(SCC(=O)c2ccc(Cl)c(Cl)c2)=C(C#N)C1c1ccco1 (stereo not drawn) | -2% | -26% | i | 12µM* | ? | 2%
c1ccc(Nc2nc(NCC3CCCO3)c3ccccc3n2)cc1 (stereo not drawn) | 18µM* | 23µM* | 16µM* | ? | 21µM* | ?
Cc1ccc(O)c(NC(=S)NC(=O)/C=C/c2ccccc2)c1 | 6% | 6% | i | -8% | ? | 0%
COc1cc(NC(=O)COC(=O)C2CC2)c(C)cc1[N+](=O)[O-] | 8% | 5% | i | -35% | i | 3%
O=C(NC1CCCC1)C(c1ccncc1)N(Cc1ccco1)C(=O)c1ccc(-c2ccccc2)[nH]1 (stereo not drawn) | 15µM* | ? | ? | ? | 21µM* | ?
CCOC(=O)c1c(C)[nH]c(C(=O)OCC(=O)N(C)CC(=O)Nc2ccccc2Cl)c1C | -5% | -3% | i | ? | 13µM* | 8%
Cc1cccc(N(CC(O)CON=C2c3ccccc3-c3ccccc32)S(C)(=O)=O)c1 (stereo not drawn) | ? | ? | i | ? | i | 16µM*
CC(/C=C/c1ccco1)=N\NC(=O)c1cccc(Cl)c1 | ? | -22% | i | ? | ? | 1%
COc1ccc2c(c1)CCC1C2=NN(/C(C)=C\C(C)=O)C1c1ccc(F)cc1 (stereo not drawn) | -1% | 0% | i | ? | i | 5%
Cc1sc2nc(CN3CCCC3)nc(N3CCN(S(=O)(=O)c4cccs4)CC3)c2c1C | 16µM* | ? | ? | 7% | 18µM* | 9%
CCc1ccc(S(=O)(=O)c2nnn3c2nc(NC2CCCCCC2)c2sccc23)cc1 | / | / | i | / | i | /
O=C(NCCCN1CCOCC1)c1ccc(Br)cc1 | -5% | -1% | i | -14% | i | -4%
COC(=O)[C@]12CCCCC=C1N(Cc1ccc3c(c1)OCO3)C(=O)[C@H](CC(=O)NCCCCc1ccccc1)C2 | ? | ? | i | / | 16µM* | /
Cc1sc(NC(=S)NC(=O)CCc2ccccc2)c(C(N)=O)c1C | ? | 0.16µM* | 0.18µM* | 0.29µM* | ? | 0.13µM*
CN(CCCNC(=O)C1CCN(S(=O)(=O)c2cccc3nsnc23)CC1)Cc1ccccc1 | -6% | -2% | i | 5% | i | -9%
CCc1ccc(C2CC(=O)Nc3cc4c(cc32)OCO4)cc1 (stereo not drawn) | / | / | i | / | i | /
O=C(COC(=O)c1ccccc1SCC(=O)N1CCCC1)Nc1ccccc1 | 0% | 17% | i | 12% | i | -1%
CCc1nc(SCc2cc(=O)c3cc(F)ccc3[nH]2)n[nH]1 | / | / | i | / | i | /
SMILES | HT1080 IDH1KD tx | HT1080-NT tox | KB-3-1 cytotox | SW480 rerep | KB-V1 cytotox | MCF10A rerep
Cc1cccn2c(=O)c3cc(C#N)c(=N)n(CCN4CCOCC4)c3nc12 | -13% | 18% | i | -15% | i | -21%
Cc1ccc(NC(=O)C(Cc2ccccc2)NS(=O)(=O)c2ccc3c(c2)CCC(=O)N3)cc1 (stereo not drawn) | / | / | i | / | ? | /
COc1ccc(N(CC(=O)NC2CCCC2)C(=O)Cn2nnc(-c3ccc(C)o3)n2)cc1 | -21% | 1% | i | -1% | ? | 1%
COc1ccc(C2Nc3ccccc3C(=O)N2c2ccccc2)cc1CSc1ccccn1 (stereo not drawn) | -21% | -12% | i | 15% | 4.1µM* | 0%
C=CC[C@H](CC(=O)N(CCO)Cc1ccccc1)C(=O)N[C@@H](COC(=O)[C@@H](CC=C)Cc1ccc(F)cc1)Cc1c[nH]c2ccccc12 | ? | ? | i | 21µM* | i | 18µM*
Cn1c(CSc2nnc(SCc3ccccc3)s2)nc2ccccc21 | -2% | 8% | i | 2% | 16µM* | 6%
CCN(C(=O)CSc1nc2ccccc2nc1Cc1cccc(OC)c1)c1cccc(C)c1 | / | / | i | / | i | /
CCCn1c(Cc2ccccc2)n[nH]c1=S | 8% | 4% | i | 4% | i | -4%
CC(Oc1ccccc1)C(=O)N[C@@H]1C(=O)N2C(C(=O)OCC3CCCCC3)C(C)(C)S[C@H]12 (stereo partly drawn) | / | / | i | / | ? | /
Cc1ccc(C)c(NC(=O)Cc2coc3cc(C)cc(C)c23)c1 | / | / | i | / | i | /
O=C(NNS(=O)(=O)c1ccccc1[N+](=O)[O-])c1cccc(Br)c1 | 10% | 4% | i | -10% | ? | -1%
O=C(CCC1N=C2c3ccccc3N=C(SCc3ccc(F)cc3)N2C1=O)NCc1ccc(F)cc1 (stereo not drawn) | / | / | i | / | ? | /
CN1CCN(c2nn3c(=O)c4ccccc4nc3s2)CC1 | / | / | i | / | i | /
C(=C\c1ccccc1)/CN1CCN(C(c2ccnc3ccccc23)c2nnnn2C2CCCC2)CC1 (stereo not drawn) | ? | -29% | i | / | 15µM* | /
CC1(C)NC(=O)N(CCOCCOc2cccc(Oc3ccccc3)c2)C1=O | -18% | -16% | i | -4% | i | -5%
O=C(CSc1nc2ccccc2s1)N1c2ccccc2Sc2ccccc21 | -15% | 0% | ? | 5% | 21µM* | ?
Cc1c(-c2ccccc2)c(=O)oc2c(CN3CCN(C)CC3)c(O)ccc12 | / | / | i | / | i | /
O=Cc1ccc(N2CCOCC2)cc1 | / | / | i | / | i | /
Cc1ccc[n+](CC(=O)Nc2cccc([N+](=O)[O-])c2)c1 | -2% | -4% | i | 1% | ? | -10%
CNC(=O)c1nnsc1S(=O)c1ccc(Cl)cc1 (stereo not drawn) | 23µM* | 15µM* | ? | ? | i | 2.3µM*
